CtBP-E1A blk – inhibitors of CtBP/E1A interaction. AlphaScreen GST-E1A/His-CtBP binding, 1536-well; active compounds read low. activity change, % (test concentration not listed). 340,000 compounds, 0.49% hits; in the data active = activity change below about -65%; inconclusive = mostly about -30% to -63%
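GST-E1A and His-tagged CtBP (125 nM each as 5X stock) were preincubated with pin-transferred compound for 2 h at 37 °C in the dark, then glutathione donor and nickel acceptor beads were added for 1 h before AlphaScreen reading.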
HP1b binding inh – inhibitors of HP1-beta chromodomain binding to methylated histone tails; P83916; AlphaScreen HP1-beta / biotin-H3K9me3 peptide binding; Potency, µM (top dose mostly 114 µM), actives largely listed as inhibitors; 390,000 compounds, 0.56% hits; AID 540317; note: nearly all actives have a fitted effect of over 70% in size
Target sequence (P83916 whole entry, looked up): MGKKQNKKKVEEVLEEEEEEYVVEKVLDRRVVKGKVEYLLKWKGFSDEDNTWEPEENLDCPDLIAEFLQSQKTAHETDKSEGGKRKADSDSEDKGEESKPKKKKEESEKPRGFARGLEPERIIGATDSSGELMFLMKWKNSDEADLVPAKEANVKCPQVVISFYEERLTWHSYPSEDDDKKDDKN
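Compound inhibition of the preformed complex between 50 nM HP1-beta and 50 nM biotinylated H3K9me3 peptide was read by AlphaScreen. Buffer was PBS pH 7.4 with 0.01% Tween-20. Incubations ran 30 min at room temperature, with 10 ug/mL donor/acceptor beads.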
BAZ2B block – BAZ2B (human) inhibition | Q9UIF8 | AlphaScreen BAZ2B-H3K14Ac peptide displacement | Potency, µM (highest dose often 114 µM), most hits filed as inhibitors | 360,000 compounds, 4.4% hits | AID 504333; note: nearly all actives have a fitted effect of over 60% in size
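BAZ2B 50 nM plus b-H3(5-23)K14Ac 50 nM, PBS pH 7.4/0.01% Tween-20, 30 min RT; compound added (max 110 uM), 30 min RT; streptavidin donor/Ni-chelate acceptor beads 10 ug/mL final, 20 min dark; AlphaScreen read.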
Six1-Eya2 inh – inhibitors of human Six1/Eya2 interaction; Q15475+O00167; AlphaScreen GST-Six1/His-Eya2 binding, biochemical; active compounds read low; activity change, % (test concentration not listed); 360,000 compounds, 0.56% hits; AID 651725; in the data active = activity change below about -65%; inconclusive = mostly about -30% to -63%
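AlphaScreen luminescence read after one hour at 37 °C in darkness. Pin-transferred compounds met GST-Six1 and His-Eya2 protein (5X stock 250 nM/500 nM) plus glutathione donor and Ni-chelate acceptor beads (5X, 50 ug/mL).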
JMJD2A Tudor – blocks the human JMJD2A Tudor domain; O75164; AlphaScreen JMJD2A-Tudor / H3K4me3 peptide binding; Potency, µM (doses to about 114 µM), usual class: inhibitors; 390,000 compounds, 4.4% hits; note: nearly all actives have a fitted effect of over 50% in size
G9a inh-1 – blocks human histone lysine methyltransferase G9a | Q96KQ7 | G9a H3K9 monomethylation, AlphaScreen, 2 h | Potency, µM (top dose mostly 102 µM), actives largely listed as inhibitors | 350,000 compounds, 8.8% hits | AID 504332; note: nearly all actives have a fitted effect of over 75% in size
Target sequence (Q96KQ7 913-1193 limits assumed): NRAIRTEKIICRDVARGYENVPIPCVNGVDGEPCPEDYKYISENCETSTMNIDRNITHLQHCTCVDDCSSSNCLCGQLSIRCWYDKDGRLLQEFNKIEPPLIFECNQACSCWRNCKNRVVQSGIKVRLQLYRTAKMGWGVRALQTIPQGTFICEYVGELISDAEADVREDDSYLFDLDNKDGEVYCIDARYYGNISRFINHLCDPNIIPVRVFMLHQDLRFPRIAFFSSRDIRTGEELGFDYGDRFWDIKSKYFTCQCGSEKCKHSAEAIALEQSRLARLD
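Step 1: enzyme (final 20 nM) with compound, 15 min RT. Step 2: substrate peptide 500 nM and SAM 20 uM, 2 h RT. Step 3: anti-H3K9me1 antibody and AlphaScreen beads, 10 min, then plate read.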
G9a inh-2 – inhibits human G9a histone lysine methyltransferase, hit confirmation; Potency, µM, actives largely listed as inhibitors; G9a H3K9 monomethylation, AlphaScreen, 2 h; AID 588344; shares compounds with JMJD2A Tudor; 370 compounds, 89% hits; note: nearly all actives have a fitted effect of over 65% in size
RGS4 inh – confirmation of human RGS4 inhibitors; 25 compounds, 80% hits; shares compounds with JMJD2A Tudor; Potency, µM, actives largely listed as inhibitors; RGS4 GAP activity, Transcreener GDP fluorescence polarization
Target sequence (P49798 whole entry, looked up): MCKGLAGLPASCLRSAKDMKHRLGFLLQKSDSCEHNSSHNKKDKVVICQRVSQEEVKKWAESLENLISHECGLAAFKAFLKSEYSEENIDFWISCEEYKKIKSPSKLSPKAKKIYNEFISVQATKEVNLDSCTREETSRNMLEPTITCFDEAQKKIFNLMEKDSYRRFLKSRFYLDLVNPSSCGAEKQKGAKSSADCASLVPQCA
A number is an active result; 0 = inactive; ? = inconclusive; - = no result shown; [ ] = remark or other dose. This is a sample that favours compounds with a hit; in the whole collection about 10% have one here. Unless noted, calls come from the whole dose curve; as a rule, active = well fitted curve in the direction sought with a large enough effect; inconclusive = small, poorly fitted or top-dose-only effect, or another doubt; inactive = no such curve, though single readings can be large; an effect the other way counts as inactive or inconclusive.

SMILES	CtBP-E1A blk	HP1b binding inh	BAZ2B block	Six1-Eya2 inh	JMJD2A Tudor	G9a inh-1	G9a inh-2	others
COCCNC(=O)C1CCCN(C(=O)c2ccc3sccc3c2)CC1 (stereo not given)	0	-	-	0	-	-	-
Cc1cccc(OCC(=O)OCc2cc(=O)n3nc(C4CC4)sc3n2)c1	-	0	0	-	0	0	-
COc1ccc(Cn2ncc3c4sc(C)cc4n(C)c3c2=O)cc1	-	-	-	-	0	-	-
CN(CC(=O)Nc1ccc(N2CCOCC2)cc1)Cc1c(O)ccc2ccccc12	0	0	?	0	56µM	0.5µM	0.25
CCOC(=O)C1CCCN(C(=O)c2ccc3c(c2)sc2nc(-c4cccc(OC)c4)cn23)C1 (stereo not given)	-	0	0	-	0	0	-
COc1ccc(-n2c(=O)c(-c3ccc(Cl)cc3)nc3cnc(N4CCNCC4)nc32)cc1	-	-	-	-	-	0[0.501 µM]	-
COc1ccc(N2CCN(c3nc4ccccc4nc3NS(=O)(=O)c3ccccc3)CC2)cc1	0	?	50µM	0	50µM	?	7.9
COc1cccc(C(=O)Nc2ccc(N(C)C)cc2)c1OC	0	?	50µM	0	56µM	?	7.1
COc1ccc(NCc2nnc(SCC(=O)Nc3nc(-c4ccccc4)cs3)n2-c2ccccc2)cc1	0	0	0	0	0	0	-
CCN(CC)CCOC(=O)c1ccc(NC(=O)c2cn(-c3ccccc3)nc2-c2cccs2)cc1	0	0	0	0	0	0	-	RGS4 inh=21
COc1ccc2nc(NC(=O)C34CC5CC(CC(NC(C)=O)(C5)C3)C4)sc2c1	0	0	0	0	0	-	-
CCOc1ccc(CNc2ccc(N3CCCC3)cc2)cc1	?	0	18µM	?	63µM	?	0.89
COc1ccc2oc(C(=O)NCCc3ccccc3)c(C)c2c1	0	0	0	0	0	0[2.33 µM]	-
Cc1ccc(OCC(=O)NNC(=S)NC(=O)c2cccs2)c(C)c1	0	0	0	0	0	-	-
O=C(Cn1ccn(-c2ccc(F)cc2)c(=O)c1=O)NCCc1ccccc1	-	0	?	-	0	0	-
CCOC(=O)c1ccccc1NC(=O)N(Cc1ccc(C)cc1)Cc1cccn1-c1nnc(N2CCCC2=O)s1	-	0	0	-	0	0.79µM	?
COc1ccc(CN(C(=O)CSc2nnc(-c3c[nH]c4ccccc34)o2)c2ccc(F)cc2)cc1OC	0	0	0	0	0	0	-
Cc1nc2cnc(Oc3cccc(Cl)c3)nc2n(CCC#N)c1=O	-	-	-	-	-	0[12.7 µM]	-
CCN(CC)c1ccc(NC(=O)Cn2nnc(-c3cccc(OC)c3OC)n2)c(C)c1	0	0	0	0	0	0.71µM	7.1
CC(C)c1ccc(CNc2ccc(N3CCOCC3)cc2)cc1	-67	11µM	13µM	-72	40µM	?	10
COc1ccc(S(=O)(=O)Nc2ccc(N(C)C(C)=O)cc2)cc1	0	0	0	0	0	0	-
COc1ccc(Cl)cc1NC(=O)c1c(NCc2cccs2)sc2c1CCCC2	-	0	0	-	?	1.4µM	4.1
Cc1ccc(C(C)(C)C)cc1S(=O)(=O)N1CCC(C(=O)N2CCN(c3ccc(O)cc3)CC2)CC1	?	?	0	0	0	0.79µM	1.4
Cc1ccccc1/C=N\NC(=O)c1csnn1	0	0	0	0	0	?	-
Cc1cccc(NC(=S)NCC(c2cccnc2)N(C)C)c1 (stereo not given)	0	0	0	0	0	0	-
SMILES	CtBP-E1A blk	HP1b binding inh	BAZ2B block	Six1-Eya2 inh	JMJD2A Tudor	G9a inh-1	G9a inh-2	others
COc1ccc(C(=O)N(Cc2ccc(C(C)C)cc2)C2CCS(=O)(=O)C2)cc1 (stereo not given)	-	0	0	-	0	0	-
COc1ccc(CN2CCc3ccccc3C2)cc1Br	-	0	50µM	0	28µM	2.2µM	11
CCN(Cc1ccncc1)Cc1c(O)ccc2cc(Br)ccc12	0	?	-	0	45µM	2µM	2.8	RGS4 inh=17
CCN1C(=O)CCCc2ccccc21	0	0	0	0	0	0	-
CCOC(=O)N1CCc2c(sc(NCc3cccs3)c2C(=O)Nc2cc(Cl)ccc2OC)C1	-	0	0	-	?	1.1µM	2.3
CCOC(=O)N1CCc2c(sc(NCc3cccc(F)c3)c2C(=O)Nc2ccc(OC)cc2OC)C1	-	?	?	-	?	?	2.5
COc1cc(/C=N\Nc2nc3ccccc3o2)cc(OC)c1OC	0	0	0	0	0	0	-
CNC(=O)NC(=O)CSc1ccc(S(=O)(=O)N2CCOCC2)cn1	0	0	0	0	0	?	5
Cc1[nH]c2ccccc2c1C(=O)CSc1nc2ccccc2[nH]1	0	0	0	0	0	0[12.7 µM]	-
CCOC(=O)N1CCc2c(sc(NCc3ccc(N(C)C)cc3)c2C(=O)Nc2ccc(OC)cc2)C1	-	?	22µM	-	14µM	2.8µM	3.6
COc1cccc(C(=O)Nc2ccc(C)cc2)c1	0	0	0	0	0	0[12.7 µM]	-
CCOc1nc2cnccc2n(CC(=O)Nc2cccc(C)c2C)c1=O	-	0	0	0	0	0	-
COC(=O)c1ccc(OC(=O)C2CC(=O)N(c3ccc(C)cc3C)C2)cc1 (stereo not given)	0	0	0	0	0	?	28
Clc1cc(Cl)cc(Nc2ccccc2CN(C/C=C/c2ccc3c(c2)OCO3)Cc2ccccc2)c1	0	-	-	0	-	-	-
CC(=O)OCCCNc1cc(Sc2nc3ccccc3s2)c2nonc2c1[N+](=O)[O-]	0	0	0	0	0	?	-
CCN(CC)c1ccc(NC(=O)c2cc(Cl)ccc2OC)cc1	?	35µM	?	-66	45µM	2.5µM	1.4
COc1ccc2[nH]cc(CCNc3ncnc4ccc(-c5ccoc5)cc34)c2c1	-	-	-	-	-	0[0.501 µM]	-	RGS4 inh=?
CCOC(=O)N1CCc2c(sc(NCc3cccc(F)c3)c2C(=O)Nc2ccc(OC)cc2)C1	-	0	79µM	-	10µM	?	2.3
O=C(Nc1ccc2nc(N3CCOCC3)sc2c1)c1cc2ccccc2o1	0	-	-	0	-	-	-
O=C(Nc1ccncc1)c1ccc(-c2ccccc2)cc1	-	0	0	0	0	0	-

Bioassay records (PubChem)
